This is part of a sample that, as a whole, favours compounds with a hit. Of some 83,000 tested, about 20% had one in any assay.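 48-hour exposure, single concentration, 96-well plates; percent growth endpoint where 0 means no net growth. Active: below 10.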 A number with no mark means an inactive call. The source made the active and inactive calls.
How the values were obtained:
Assay in all cases: NCI-60 one-dose screen, 48 h (100 = growth as untreated, 0 = no growth, -100 = all killed)
Conditions in all cases: 10 µM unless noted
SK-MEL-2 melanoma = system: SK-MEL-2 melanoma
EKVX NSCLC = system: EKVX NSCLC
SN12C renal = system: SN12C renal
UO-31 renal = system: UO-31 renal
TK-10 renal = system: TK-10 renal
ACHN renal = system: ACHN renal
CAKI-1 renal = system: CAKI-1 renal
A498 renal = system: A498 renal
CCRF-CEM leukemia = system: CCRF-CEM leukemia
MOLT-4 leukemia = system: MOLT-4 leukemia
SR leukemia = system: SR leukemia
RPMI-8226 leukemia = system: RPMI-8226 leukemia
OVCAR-8 ovarian = system: OVCAR-8 ovarian
OVCAR-5 ovarian = system: OVCAR-5 ovarian
OVCAR-4 ovarian = system: OVCAR-4 ovarian
SK-OV-3 ovarian = system: SK-OV-3 ovarian
IGROV1 ovarian = system: IGROV1 ovarian
HS 578T breast = system: HS 578T breast
NCI/ADR-RES ovarian = system: NCI/ADR-RES ovarian

| Compound | growth (SK-MEL-2 melanoma) | growth (EKVX NSCLC) | growth (SN12C renal) | growth (UO-31 renal) | growth (TK-10 renal) | growth (ACHN renal) | growth (CAKI-1 renal) | growth (A498 renal) | growth (CCRF-CEM leukemia) | growth (MOLT-4 leukemia) | growth (SR leukemia) | growth (RPMI-8226 leukemia) | growth (OVCAR-8 ovarian) | growth (OVCAR-5 ovarian) | growth (OVCAR-4 ovarian) | growth (SK-OV-3 ovarian) | growth (IGROV1 ovarian) | growth (HS 578T breast) | growth (NCI/ADR-RES ovarian) |
| --- | --- | --- | --- | --- | --- | --- | --- | --- | --- | --- | --- | --- | --- | --- | --- | --- | --- | --- | --- |
| O=C1[C@@H]2Cc3c([nH]c4ccccc34)[C@H](c3ccc(Cl)cc3)N2C(=O)CN1C1CCN(Cc2ccccc2)CC1 | 82.3% | 47.1% | 46.4% | 26.3% | 81% | 49.4% | 27.3% | 57.5% | 36.7% | 27% | 4.81% (active) | 21.8% | 64.4% | 85.5% | 54.4% | 89.6% | 43.3% | 65.5% | 52.6% |
| Cc1ccc(OCc2occc2C(=O)N2CCOCC2)cc1 | 107% | 96.5% | 103% | 90.9% | 97.3% | 111% | 93.7% | 98.1% | 94.5% | 109% | 104% | 97.7% | 113% | 102% | 103% | 109% | 104% | 104% | 107% |
| Cc1[nH]c(C(=O)Nc2ccc(S(=O)(=O)N3CCCCC3)cc2OCCOCCOCCOCCOCCOCCOCCOCCOCCOc2cc(S(=O)(=O)N3CCCCC3)ccc2NC(=O)c2[nH]c(C)c3c2CCCCC3=O)c2c1C(=O)CCCC2 | -11.7% (active) | 44% | 23.1% | 40.5% | 8.54% (active) | 67.5% | 15.9% | -42.9% (active) | 38.4% | 11.8% | 10.9% | 10.6% | 13.6% | 48.6% | 12.5% | -42.5% (active) | 6.25% (active) | -17% (active) | 85.3% |
| CN1CCN(Cc2ccc(NC(=O)c3cncc(C#Cc4cnc5ccc(OC6CCOCC6)nn45)c3)cc2C(F)(F)F)CC1 | -90.8% (active) | -73.8% (active) | -78.8% (active) | -92.3% (active) | -89.6% (active) | -100% (active) | -97% (active) | -92.5% (active) | 0.551% (active) | 3.74% (active) | -16.2% (active) | -20.9% (active) | -58.8% (active) | -55.4% (active) | -53.7% (active) | -73.7% (active) | -43.3% (active) | -38.1% (active) | -37.7% (active) |
| O=C(CCCCCC/C=C\c1csc(Br)n1)NO | 101% | 94% | 98.2% | 60.6% | 59.4% | 82.8% | 78.7% | 87.1% | 52.7% | 63.7% | 50.6% | 53.9% | 76% | 80.1% | 87.5% | 95.1% | 81.9% | 87.1% | 64.6% |
| CN1CCN(Cc2ccc(NC(=O)c3cncc(C#Cc4cnc(N)nc4)c3)cc2C(F)(F)F)CC1 | -65.2% (active) | 43.9% | 11.5% | 4.98% (active) | 17.4% | 7.78% (active) | 0.371% (active) | -17.2% (active) | 30.9% | 21.9% | 16.3% | 22.7% | 33.1% | 29.6% | 45.1% | -21.2% (active) | 14.6% | -12.5% (active) | 60.1% |
| Cn1c2nc3ccccc3c-2cc2ccccc21 | 105% | 42.5% | 33.7% | 13.9% | 103% | 21.2% | 18.9% | 21.3% | 50.8% | 21.5% | 18.7% | 54.9% | 32.8% | 48% | 50% | 48.9% | -10.8% (active) | 55.9% | 42.6% |
| COc1ccc([C@@H]2C(=O)N(c3cc(OC)c(OC)c(OC)c3)[C@H]2c2ccc(OC)c(O)c2)cc1 | 21.3% | 48.4% | 27.3% | 25.4% | 113% | 28.3% | 21% | -28.5% (active) | 21.5% | 16% | 20% | 13.1% | 10.6% | 32.4% | 58.9% | 30.3% | 22.5% | 14.9% | 13.6% |
| COc1ccc([C@H]2C(=O)N(c3cc(OC)c(OC)c(OC)c3)[C@@H]2c2ccc(OC)c(O)c2)cc1 | 9.11% (active) | 46.1% | 30.4% | 26.9% | 110% | 28.4% | 24.5% | -29.9% (active) | 18.9% | 13.4% | 11.4% | 22.2% | 5.81% (active) | 34.6% | 63.5% | 27.5% | 28.2% | 2.75% (active) | 10.4% |
| NC(=O)c1ncn2c(=O)n(CCF)nnc12 | -6.14% (active) | 92.5% | 85.5% | 41% | 44.3% | 62.2% | 34% | 101% | 28.5% | 29.9% | 35.3% | 44% | 38.3% | 85.1% | 58% | 17.3% | 70.3% | 103% | 50.6% |
| Cc1ccsc1[C@H]1c2[nH]c3ccccc3c2C[C@H]2C(=O)N(CCCCCCC(=O)NO)CC(=O)N12 | 92% | 87.3% | 86.5% | 75.6% | 84% | 93.5% | 90.6% | 109% | 26.5% | 40% | 42% | 58.8% | 79.2% | 73.7% | 106% | 105% | 87.4% | 85.4% | 95.9% |
| CN1CCN(c2ccc(C(=O)/C=C/c3cc(F)cc(C(F)(F)F)c3)cc2)CC1 | 117% | 88.9% | 75.7% | 53.3% | 144% | 67.9% | 51.5% | 96.9% | 14.1% | 46.8% | 17.5% | 11.2% | 65.2% | 115% | 71.8% | 109% | 77.9% | 100% | 59% |
| CS(=O)(=O)c1ccc(/C(=N/N=C(N)N)c2ccc(Cl)cc2)cc1 | 93.7% | 91% | 95.7% | 84.4% | 76.1% | 99.1% | 59.5% | 76.9% | 94.3% | 99.1% | 35.1% | 101% | 103% | 99.7% | 98.4% | 87.2% | 85.6% | 91.8% | 102% |
| CC(C)(C)c1cc(NC(=O)Nc2ccc(-c3cn4c5c(sc4n3)CCc3c[nH]cc3-5)cc2)no1 | -11.7% (active) | 32.9% | 44.2% | 7.92% (active) | 65.2% | 21.2% | 13.9% | -17.9% (active) | 15.1% | -10.8% (active) | 2.1% (active) | -18.6% (active) | 32.7% | 47.7% | 49% | 33.7% | 38% | -10.4% (active) | 29% |
| N#Cc1c(-c2ccc(F)cc2)cc(-c2c[nH]c3ccccc23)nc1-c1c[nH]c2ccccc12 | 96.1% | 92.8% | 98.8% | 84.7% | 128% | 102% | 92.5% | 89.4% | 102% | 103% | 89.1% | 101% | 100% | 109% | 101% | 96.9% | 102% | 95.2% | 103% |
| C#CCOc1ccc(/C=N/Nc2nc(-c3ccc(OC)cc3)cs2)cc1 | 95.8% | 62.8% | 78.3% | 66.8% | 101% | 84.2% | 66.3% | 63% | 76.1% | 73.7% | 47% | 53.3% | 84.9% | 104% | 53.1% | 99.6% | 96.6% | 94% | 89.6% |

From PubChem BioAssay (NCI)
